# Many of the other results were omitted from the sample, so the strongest signals are more common in it than they were.
# B1: AFCNVH (Aspergillus fumigatus) (protein)
# chain: MSLRGFHTTCDTIVLKDKHILSSRCKRPDGTYSFSEIDLNDCLGNNNGKFVWGGESFVDSASQVNLALEGGEGRPMLHAQLNDWHGSVQSASVNLGECIQNEAGGLEYMHC
# Columns and labels:
# Assay in all cases: glycan array binding signal (z-score within array); higher = stronger binding
# Settings in all cases: glycan notation: IUPAC condensed, linker removed
# [1] = molecular target: Fuc(a1-2)Gal(b1-4)Fuc(a1-3)]GlcNAc(b1-2)Man(a1-3)[Fuc(a1-2)Gal(b1-4)[Fuc(a1-3)]GlcNAc(b1-2)Man(a1-6)]Man(b1-4)GlcNAc(b1-4)GlcNAc
# Procedure, shortened: (§1)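 The binding signal is a Z-score computed within each array and averaged over linkers. Arrays of the same protein sequence at different concentrations or buffers were also averaged together. Data originate from 3228 arrays in the Consortium for Functional Glycomics database, kept only where the protein sequence was available.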
# [2] = molecular target: Fuc(a1-2)Gal(b1-4)GlcNAc(b1-2)Man(a1-3)[Fuc(a1-2)Gal(b1-4)GlcNAc(b1-2)Man(a1-6)]Man(b1-4)GlcNAc(b1-4)[Fuc(a1-6)]GlcNAc
# Procedure, shortened: as §1
# [3] = molecular target: Fuc(a1-2)Gal(b1-4)GlcNAc(b1-2)[Fuc(a1-2)Gal(b1-4)GlcNAc(b1-4)]Man(a1-3)[Fuc(a1-2)Gal(b1-4)GlcNAc(b1-2)Man(a1-6)]Man(b1-4)GlcNAc(b1-4)GlcNAc
# Procedure, shortened: as §1
# [4] = molecular target: Fuc(a1-2)[Gal(a1-3)]Gal(b1-3)GlcNAc(b1-2)Man(a1-3)[Fuc(a1-2)[Gal(a1-3)]Gal(b1-3)GlcNAc(b1-2)Man(a1-6)]Man(b1-4)GlcNAc(b1-4)[Fuc(a1-6)]GlcNAc
# Procedure, shortened: as §1
# [5] = molecular target: Fuc(a1-2)[Gal(a1-4)]Gal(b1-4)GlcNAc
# Procedure, shortened: as §1
# [6] = molecular target: Fuc(a1-3)[Gal(b1-4)]Glc6S
# Procedure, shortened: as §1
# [7] = molecular target: Fuc(a1-3)[Gal(b1-4)]GlcNAc6S
# Procedure, shortened: as §1
# [8] = molecular target: Fuc(a1-3)[GalNAc(b1-4)]GlcNAc6S
# Procedure, shortened: as §1
# Gal(a1-3)Gal(b1-3)GlcNAc = molecular target: Gal(a1-3)Gal(b1-3)GlcNAc
# Procedure, shortened: as §1
# Gal(a1-3)GalNAc = molecular target: Gal(a1-3)GalNAc
# Procedure, shortened: as §1
# [9] = molecular target: Gal(b1-3)GalNAc(b1-3)Gal(a1-4)Gal(b1-4)Glc
# Procedure, shortened: as §1
# [10] = molecular target: Gal(b1-3)GlcNAc(b1-6)Gal(b1-4)GlcNAc
# Procedure, shortened: as §1
# [11] = molecular target: Gal(b1-3)[Neu5Ac(a2-6)]GalNAc
# Procedure, shortened: as §1
# [12] = molecular target: Gal(b1-4)GlcNAc(b1-2)[Gal(b1-4)GlcNAc(b1-6)]Man(a1-6)[Gal(b1-4)GlcNAc(b1-2)Man(a1-3)]Man(b1-4)GlcNAc(b1-4)[Fuc(a1-6)]GlcNAc
# Procedure, shortened: as §1
# [13] = molecular target: Gal(b1-4)GlcNAc(b1-3)Gal(b1-4)GlcNAc(b1-3)[Gal(b1-4)GlcNAc(b1-3)Gal(b1-4)GlcNAc(b1-6)]GalNAc
# Procedure, shortened: as §1
# [14] = molecular target: Gal(b1-4)GlcNAc(b1-3)[GlcNAc(b1-6)]Gal(b1-4)GlcNAc
# Procedure, shortened: as §1
# [15] = molecular target: GalNAc(a1-3)GalNAc(b1-3)Gal(a1-4)Gal(b1-4)Glc
# Procedure, shortened: as §1
# [16] = molecular target: GalNAc(b1-3)Gal(a1-6)Gal(b1-4)Glc
# Procedure, shortened: as §1
# [17] = molecular target: GalNAc(b1-4)GlcNAc(b1-2)Man
# Procedure, shortened: as §1
# [18] = molecular target: GalNAc(b1-4)GlcNAc(b1-2)Man(a1-3)[GalNAc(b1-4)GlcNAc(b1-2)Man(a1-6)]Man(b1-4)GlcNAc(b1-4)GlcNAc
# Procedure, shortened: as §1
# GalNAc3S(b1-4)GlcNAc = molecular target: GalNAc3S(b1-4)GlcNAc
# Procedure, shortened: as §1
# [19] = molecular target: GlcNAc(a1-3)Gal(b1-4)GlcNAc
# Procedure, shortened: as §1
# [20] = molecular target: GlcNAc(a1-4)Gal(b1-4)GlcNAc(b1-3)Gal(b1-4)Glc
# Procedure, shortened: as §1
# [21] = molecular target: GlcNAc(b1-2)Man(a1-3)[GlcNAc(b1-2)Man(a1-6)]Man(b1-4)GlcNAc(b1-4)GlcNAc
# Procedure, shortened: as §1
# [22] = molecular target: GlcNAc(b1-2)Man(a1-3)[GlcNAc(b1-4)][GlcNAc(b1-2)Man(a1-6)]Man(b1-4)GlcNAc(b1-4)GlcNAc
# Procedure, shortened: as §1
binder,measurement,setting,value
B1,glycan array binding signal (z-score),[1],-0.233
same,glycan array binding signal (z-score),[2],-0.175
same,glycan array binding signal (z-score),[3],-0.277
same,glycan array binding signal (z-score),[4],-0.326
same,glycan array binding signal (z-score),[5],0.231
same,glycan array binding signal (z-score),[6],-0.331
same,glycan array binding signal (z-score),[7],-0.372
same,glycan array binding signal (z-score),[8],0.612
same,glycan array binding signal (z-score),Gal(a1-3)Gal(b1-3)GlcNAc,-0.453
same,glycan array binding signal (z-score),Gal(a1-3)GalNAc,-0.37
same,glycan array binding signal (z-score),[9],-0.212
same,glycan array binding signal (z-score),[10],-0.391
same,glycan array binding signal (z-score),[11],-0.504
same,glycan array binding signal (z-score),[12],-0.378
same,glycan array binding signal (z-score),[13],-0.168
same,glycan array binding signal (z-score),[14],4.53
same,glycan array binding signal (z-score),[15],-0.347
same,glycan array binding signal (z-score),[16],-0.462
same,glycan array binding signal (z-score),[17],4.18
same,glycan array binding signal (z-score),[18],4.08
same,glycan array binding signal (z-score),GalNAc3S(b1-4)GlcNAc,1.43
same,glycan array binding signal (z-score),[19],4.61
same,glycan array binding signal (z-score),[20],3.99
same,glycan array binding signal (z-score),[21],-0.164
same,glycan array binding signal (z-score),[22],4.58
